Inhibition data for 29 molecules are collected here from ChEMBL document CHEMBL1157539, “Thousands of chemical starting points for antimalarial lead identification” (Nature, 2010).

Each structure is given as a SMILES string.

What all share (type): functional
Test [1] has as its system Plasmodium falciparum. Put plainly: GSK_TCMDC: Inhibition of Plasmodium falciparum 3D7 in whole red blood cells, using parasite LDH activity as an index of growth. Test compounds present at 2uM.
Test [2] deals with Plasmodium falciparum. Put plainly: GSK_TCMDC: Inhibition of Plasmodium falciparum Dd2 in whole red blood cells, using parasite LDH activity as an index of growth. Test compounds present at 2uM.
Another test relates to HepG2. Put plainly: GSK_TCMDC: Percent inhibition of human HepG2 cell line. Test compounds present at 10uM.

In general, Inhibition refers to how much of the control response was suppressed. Take `CC(C)(CNCc1ccc(Cl)cc1)c1nc(-c2ccc(Cl)c(O)c2)c(-c2ccncc2)[nH]1.Cl`: the Inhibition amounted to 100% in the test with Plasmodium falciparum [1], 98% in the test with Plasmodium falciparum [2] and 86% in the test with HepG2.

As to `Cl.O=C(O[C@H]1CN[C@H](C#Cc2cc3ncnc(Nc4ccc5c(ccn5S(=O)(=O)c5cccs5)c4)c3s2)C1)N1CCOCC1`, the Inhibition in the test on Plasmodium falciparum [1] was 85%; with Plasmodium falciparum [2], 48%; with HepG2, 0%.

Regarding `O=C(Nc1cccnc1)c1cc(C(=O)Nc2cccnc2)cc([N+](=O)[O-])c1`, the Inhibition in the test with Plasmodium falciparum [1] came out at 100%; in the test on Plasmodium falciparum [2] it was 100%; with HepG2, 0%.

Consider `C=C[C@H]1CN(CCCCCCC)CC[C@H]1CCN(C)c1ccnc2ccc(OC)cc12.O=C(O)C(=O)O`, for which the Inhibition in the test on Plasmodium falciparum [1] was 97%; in the test with Plasmodium falciparum [2], 93%; with HepG2 it was 22%.

As to `Cc1ccc(NC(=O)c2cccc(CN3CCCN(Cc4cccc(O)c4)CC3)c2)cc1.O=C(O)C(F)(F)F`, the Inhibition in the test with Plasmodium falciparum [1] is 82%; in the test with Plasmodium falciparum [2], 3%; with HepG2, 22%.

`CC(C)(C)CNCC(C)(C)c1nc(-c2ccc(Cl)c(O)c2)c(-c2ccncc2)[nH]1.Cl`: the values for the Inhibition in the test with Plasmodium falciparum [1], in the test on Plasmodium falciparum [2] and with HepG2 were 100%, 98% and 42%, respectively.

With `CCOc1ccc(-c2noc(-c3c[nH]c4ccccc4c3=O)n2)cc1`, the results for the Inhibition with Plasmodium falciparum [1], with Plasmodium falciparum [2] and in the test on HepG2 were 99%, 93% and 0%, respectively.

For the molecule `Cc1nc(N)nc(N)c1OCCCCCCOc1ccccc1.Cl`, the Inhibition in the test on Plasmodium falciparum [1] is recorded as 95%; in the test with Plasmodium falciparum [2] it was 0%; with HepG2, 59%.

On to `CCCc1cc(Cc2cnc(N)nc2N)cc(CCC)c1OCCCCC(=O)O`, for which the figures for the Inhibition in the test on Plasmodium falciparum [1], in the test with Plasmodium falciparum [2] and in the test on HepG2 were 95%, 23% and 18%, respectively.

Regarding `CC(C)N1CCN(C(CN2CCN(CCCOc3cccc(F)c3)CC2)c2ccc(F)cc2)CC1.Cl` (configuration not stated), the Inhibition was 92% with Plasmodium falciparum [1], 38% in the test with Plasmodium falciparum [2] and 38% in the test on HepG2.

In the case of `CC(=O)Nc1nc(C(=O)Nc2cccc(-c3cccc(-c4nc5ccccc5[nH]4)c3)c2)cs1`, the figures for the Inhibition with Plasmodium falciparum [1], in the test on Plasmodium falciparum [2] and in the test on HepG2 were 100%, 82% and 31%, respectively.

In the case of `CC(C)Oc1ccccc1-c1csc(C(=O)NCC2CCN(Cc3ccc(C(C)(C)C)cc3)C2)c1.O=C(O)C(F)(F)F` (configuration not stated), the Inhibition in the test on Plasmodium falciparum [1] was determined as 90%; in the test on Plasmodium falciparum [2], 45%; with HepG2, 59%.

Take `Nc1cc(-c2ccc(Br)cc2O)nc2ccccc12`: the results for the Inhibition with Plasmodium falciparum [1], in the test on Plasmodium falciparum [2] and in the test on HepG2 were 100%, 50% and 23%, respectively.

For `Cc1ccccc1OCCCN1CCN(CC(c2ccc(F)cc2)N2CCN(C(C)C)CC2)CC1.Cl` (configuration not stated), the figures for the Inhibition in the test with Plasmodium falciparum [1], with Plasmodium falciparum [2] and in the test with HepG2 were 99%, 64% and 20%, respectively.

In the case of `COc1cc(Cc2cnc(N)nc2N)c2c(c1OC)OC(C)C=C2` (configuration not stated), the Inhibition in the test on Plasmodium falciparum [1] stood at 87%; in the test on Plasmodium falciparum [2], 1%; in the test on HepG2, 0%.

Take `CCC(C)OC(=O)C1=C(C)NC2=C(C(=O)CC(c3ccc(OC)c(OC)c3)C2)C1c1cccc(O)c1` (configuration not stated): the Inhibition in the test with Plasmodium falciparum [1] was found to be 100%; with Plasmodium falciparum [2] it was 98%; in the test on HepG2 it was 0%.

In the case of `Br.CC1(C)NC(N)=NC(=N)N1OCCCNC(=O)c1ccc(C(=O)NCCCON2C(=N)N=C(N)NC2(C)C)cc1`, the figures for the Inhibition in the test on Plasmodium falciparum [1], in the test on Plasmodium falciparum [2] and in the test on HepG2 were 91%, 96% and 0%, respectively.

Take `Cc1sc(NC(=O)Cc2cccc(C(F)(F)F)c2)nc1-c1cccc(Cl)c1`: the results for the Inhibition with Plasmodium falciparum [1], in the test with Plasmodium falciparum [2] and in the test with HepG2 were 100%, 95% and 15%, respectively.

Regarding `COc1ccc2ncc(F)c(NC(=O)C3CCC(NCc4cc5cc(F)cc(F)c5[nH]4)CC3)c2n1.Cl` (configuration not stated), the Inhibition in the test with Plasmodium falciparum [1] is given as 95%; with Plasmodium falciparum [2], 15%; in the test on HepG2 it was 18%.

Regarding `C=Cc1ccccc1C1(O)CCN(CCCCNC(=O)c2ccc(-c3ccc(C#N)cc3)cc2)CC1`, the Inhibition with Plasmodium falciparum [1] is recorded as 88%; in the test on Plasmodium falciparum [2], 64%; in the test on HepG2, 27%.

In the case of `CCCCCCCC1CCN(C[C@H](O)c2ccnc3ccc(OC)cc23)CC1.O=C(O)C(=O)O`, the Inhibition amounted to 94% in the test on Plasmodium falciparum [1], 81% with Plasmodium falciparum [2] and 23% in the test with HepG2.

Consider `COc1cccc(CNC[C@@H](O)[C@H](Cc2ccccc2)NC(=O)c2cc(N3CCCC3=O)c3[nH]cc(C(C)C)c3c2)c1`, for which the Inhibition stood at 96% in the test with Plasmodium falciparum [1], 98% with Plasmodium falciparum [2] and 5% with HepG2.

As for `O=C(NCCN1CCCC1)c1cccc(-c2ccc(-c3nc4cc(C(F)(F)F)ccc4[nH]3)cc2)c1`, the Inhibition with Plasmodium falciparum [1] was found to be 100%; in the test on Plasmodium falciparum [2], 99%; in the test on HepG2, 34%.

`CCc1ccc(S(=O)(=O)Nc2ccc(CCN(C)C3CCN(C)CC3)cc2)cc1`: the values for the Inhibition with Plasmodium falciparum [1], with Plasmodium falciparum [2] and with HepG2 were 86%, 9% and 25%, respectively.

`COCCNCc1nc(-c2ccc3c(Nc4ccc(Cl)cc4F)ccnc3c2)cs1`: the Inhibition in the test with Plasmodium falciparum [1] was determined as 100%; in the test with Plasmodium falciparum [2], 100%; in the test on HepG2, 0%.

As to `CCOc1ccc2[nH]c(C)cc(=NN=Cc3cccnc3)c2c1`, the Inhibition in the test on Plasmodium falciparum [1] turned out to be 100%; with Plasmodium falciparum [2], 100%; in the test with HepG2, 18%.

Regarding `CC(C)(C)c1nn(-c2ccc(Cl)cc2)c2[nH]c(=O)c(CNCc3cccs3)cc12`, the Inhibition stood at 100% in the test on Plasmodium falciparum [1], 77% in the test with Plasmodium falciparum [2] and 5% in the test on HepG2.

As to `O=C(CSc1nnc(-c2ccccc2Br)[nH]1)c1c[nH]c2ccccc12`, the Inhibition was 100% in the test with Plasmodium falciparum [1], 95% in the test on Plasmodium falciparum [2] and 7% with HepG2.

As for `Cc1ccccc1CNc1noc(-c2sccc2Br)n1`, the Inhibition in the test on Plasmodium falciparum [1] stood at 99%; in the test with Plasmodium falciparum [2], 88%; with HepG2, 0%.
